From PubChem
MITF inh = MITF inhibitors, primary screen, biochemical, AlphaScreen, human; AlphaScreen MITF homodimerization, bead proximity signal; inhibition, % at 2.6 µM; actives 0.91% (n = 650,000); in the data active = inhibition above about 50%;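 also: 0% = vehicle wells with protein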
TEAD-YAP block = TEAD-YAP interaction inhibition, primary screen, TEAD-YAP interaction inhibitor project, luminescence, HEK-TIYL cells | TEAD-Gal4/YAP UAS-luciferase luminescence | inhibition, % at 9.12 µM | actives 1.4% (n = 640,000); in the data active = inhibition above about 32%;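 also: 0% = median of test compound wells and 100% = reference inhibitor wells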
GPR151 ag = activators of human GPR151, primary screen, cell-based, PathHunter beta-arrestin, luminescence | G-protein coupled receptor 151 (Homo sapiens), Q8TDV0 | PathHunter beta-arrestin GPR151 cells | actives 1% (n = 650,000) | AID 1508602, 2020 | activation, % at 11.2 µM; in the data active = activation above about 4.9%;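 also: 0% = median of compound wells and 100% = cells with positive control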
FBW7 act = FBW7 E3 ligase activators, primary screen, biochemical, AlphaScreen, human | F-box/WD repeat-containing protein 7 (Homo sapiens), Q969H0 | AlphaScreen FBW7–phospho-cyclin E peptide binding, activator screen | normalized activity (activation), % at 26.1 µM | actives 0.13% (n = 650,000) | AID 1259310, 2017; in the data active = normalized activity above about 1.9%;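 also: purified mutant Fbw7 with reduced substrate affinity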
GPR151 confirm = GPR151 activators, triplicate retest, confirmation, cell-based, PathHunter beta-arrestin, luminescence | shares compounds with GPR151 ag | 6,700 tested, under 10 active | GPR151 PathHunter beta-arrestin cells, 90 min; % of EA-reagent control over plate median | activation, % at 11.2 µM;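 active = mean percent activation across replicates above the confirmation screen cutoff of 4.91%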
GPR119 ag = GPR119 activators in beta-arrestin cells, counter-screen for GPR151 activator project, cell-based, PathHunter beta-arrestin, luminescence, triplicate; 90 min; 0 = compound-well median, 100 = enzyme-acceptor control; activation, % at 11.2 µM; shares compounds with GPR151 ag; actives 0.3% (n = 6,700);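 active = mean percent activation in the counterscreen above 29.09%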;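 also: counterscreen on off-target GPR119 to flag nonselective hits from the GPR151 activator screen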
Target sequence (Q8TDV5 whole entry, looked up): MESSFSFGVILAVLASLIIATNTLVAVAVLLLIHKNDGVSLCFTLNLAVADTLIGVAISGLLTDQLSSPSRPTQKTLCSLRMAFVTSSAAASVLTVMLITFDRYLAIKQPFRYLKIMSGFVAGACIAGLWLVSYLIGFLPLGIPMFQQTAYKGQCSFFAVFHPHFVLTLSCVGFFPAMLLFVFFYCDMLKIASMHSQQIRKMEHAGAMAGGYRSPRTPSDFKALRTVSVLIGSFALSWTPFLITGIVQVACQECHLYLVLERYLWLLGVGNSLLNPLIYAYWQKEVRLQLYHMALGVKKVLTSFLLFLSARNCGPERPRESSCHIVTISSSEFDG
Starred values were filed as active, the others as inactive; . = no result given. An excerpt weighted towards active compounds, which were near 3.5% of everything screened.

SMILES	MITF inh	TEAD-YAP block	GPR151 ag	FBW7 act	GPR151 confirm	GPR119 ag
CSc1nsc(SC)c1NC(=O)OCC1CCCO1 (stereo not drawn)	2	3	6.6*	0	0	-2
COc1ccc(-n2ncc3c(Nc4ccc(Cl)c(Cl)c4)ncnc32)cc1	8	23	-1	0	.	.
COc1ccc(N=CC2=C(O)c3ccccc3C2=O)cc1OC	10	11	-2	0	.	.
COc1ccc(Cl)cc1NC(=O)C1=C(C)NC(=O)NC1c1ccc(O)cc1 (stereo not drawn)	5	-4	0	1	.	.
C=CCNCCOCCOc1ccccc1C(C)CC (stereo not drawn)	31	7	5	0	.	.
C=CCc1cccc(C)c1OCCCN1CCN(C)CC1	43	0	-2	0	.	.
CCOC(=O)C1(CCCc2ccccc2)CCN(C(=O)CCn2cnnn2)CC1	7	1	1	0	.	.
Cc1ccccc1Nc1sc(C(=O)c2ccc([N+](=O)[O-])cc2)c(N)c1C(=O)NCc1ccc(Cl)cc1	-3	4	6.4*	0	2	21
C=CCN1C(=O)/C(=C\c2cc(Cl)c(O)c(OCC)c2)C(=O)NC1=S	6	-11	7.4*	0	-1	0
Cc1oc(-c2ccccc2Cl)nc1CSCC(=O)NC(C)(C)C	5	-23	5.2*	0	1	-1
Cc1ccc(NS(=O)(=O)c2ccc(NS(=O)(=O)c3ccc4c(c3)OCCO4)cc2)cc1C	1	4	-2	0	.	.
COc1ccc(-c2cnc(N3CCC4(CC3)OCCO4)nc2)cc1	5	-27	0	0	.	.
COc1ccccc1C(=O)CC1(O)C(=O)Nc2ccc(C)cc21 (stereo not drawn)	0	1	0	0	.	.
COc1ccc(/C=C/C(=O)Nc2ccc([N+](=O)[O-])cc2OC)cc1Br	6	3	0	0	.	.
O=C1C=C(N2CCN(c3ccc([N+](=O)[O-])cc3)CC2)c2ccccc2C1=O	-14	-8	-1	0	.	.
COc1cc(C2NC(=O)NC(C)=C2C(C)=O)cc([N+](=O)[O-])c1O (stereo not drawn)	24	9	7.8*	0	1	10
COc1cccc(C2C(C(=O)N(C)C)=C(C)Nc3nc4ccccc4n32)c1OC (stereo not drawn)	4	-2	0	0	.	.
COc1ccc(-c2cc(-c3cccs3)nc3sc4c(O)cc(=O)[nH]c4c23)cc1	34	-6	0	0	.	.
C/C(=N/Nc1c([N+](=O)[O-])c(C)nn1C)c1cc(F)c(Cl)cc1F	5	7	0	0	.	.
COc1cc(C2C(C#N)=C(N)OC3=C2C(=O)CC(C)(C)C3)ccc1OC(C)=O (stereo not drawn)	-2	2	5.3*	0	1	5
N#C/C(=C\c1ccccc1)C(=O)Nc1ccccc1Br	6	4	1	0	.	.
Cc1cccc(N2CCN(c3ncnc4c3c(-c3ccccc3)cn4-c3ccc(Cl)cc3)CC2)c1C	-7	5	0	0	.	.
CCC(=O)Nc1cc2c(cc1Br)n(CC)c(=O)n2CC	0	-4	-1	0	.	.
CC(=O)Nc1ccc(NC(=O)COC(=O)c2ccc3c(c2)nc(C)n3-c2ccccc2)cc1	0	2	11*	0	1	8
COc1cc(/C=C2\C(=O)Nc3ccc(Br)cc32)cc([N+](=O)[O-])c1O	-6	0	0	0	.	.
SMILES	MITF inh	TEAD-YAP block	GPR151 ag	FBW7 act	GPR151 confirm	GPR119 ag
COc1ccc2c(c1)C(C)(Cc1cccc(F)c1)C(=O)N2 (stereo not drawn)	2	12	-1	0	.	.
O=S1(=O)CCC(NS(=O)(=O)c2ccc(S(=O)(=O)NC3CC3)cc2)C1 (stereo not drawn)	-6	-8	5.2*	1	-1	-9
COc1ccc(-c2cc(Nc3ccc(NC(C)=O)cc3)nc(N)n2)cn1	-6	-13	-1	0	.	.
COc1cccc(NC(=O)c2cc3c(=O)n4ccccc4nc3n(CC(C)C)c2=N)c1	-5	-8	5.0*	0	-1	-7
COc1cc(C=O)ccc1OCC(=O)Nc1ccccc1C(=O)c1ccccc1	15	-1	5.8*	0	0	1
Cc1nonc1NC(=O)CSc1nc(Cc2ccccc2)nc2ccccc12	-8	0	10*	0	0	3
Nc1nnc(SCC(=O)OCC(=O)Nc2ccc(Br)cc2F)s1	1	19	6.2*	0	0	-4
COCCOC(=O)c1c(N)sc(C(N)=O)c1C	-4	3	8.5*	0	0	-3
CC(NC(=O)CSc1nnc(COc2ccccc2Cl)o1)c1ccccc1 (stereo not drawn)	6	-2	1	0	.	.
COc1cccc(CN2CCN(Cc3ccccc3O)CC2CCO)c1 (stereo not drawn)	-6	-7	8.1*	0	0	-1
Cc1ccc(S(=O)(=O)N2CCN3C(=O)[C@H]4CCCN4C(=O)[C@H]3C2)cc1	2	-5	-2	0	.	.
Cn1c(=O)cc(N2CCCCC2)n(Cc2ccc(F)cc2F)c1=O	-6	-10	5.7*	0	-2	-8
C=CCc1ccc(OCCCNC(C)CC)c(OC)c1 (stereo not drawn)	13	12	1	0	.	.
CC(C)NC(=O)c1ccc(C(=O)C(F)(F)F)cc1	-9	3	5.6*	0	0	-1
COc1ccc(C(=O)N(CCCO)C(C)C(=O)NC2CCCCC2)cc1OC (stereo not drawn)	15	4	5.1*	1	1	4
COc1ccc(CSc2nnnn2C)cc1F	3	-8	5.5*	0	0	-7
CCOc1ccccc1NC(=O)c1cc(S(=O)(=O)NCCc2ccccc2)ccc1F	11	-3	5.0*	0	0	-15
O=C1C2C3C=CC(C3)C2C(=O)N1Nc1c(Cl)cc(Cl)cc1Cl (stereo not drawn)	1	2	6.6*	0	2	5
CC(=O)c1c(C)[nH]c(C(=O)COC(=O)c2ccc(-n3nc(C)cc3C)cc2)c1C	0	10	7.7*	0	0	6
COc1ccc(C(=O)Oc2cc3c4c(c2)C(C)=CC(C)(C)N4C(=O)C3=O)cc1OC	10	9	0	0	.	.
CC(C)CNC(=O)C1=CC(c2ccc(F)cc2)=NS(=O)(=O)N1C	2	-8	7.5*	0	0	-8
CC(C)n1c(N2CCc3ccccc3C2)nc2c(NC3CC3)ncnc21	-4	-21	1	0	.	.
